Here are results for twelve molecules from PubChem BioAssay (NCATS).

The nature of assay [1]: qHTS for Activators of Parkin Expression: LOPAC Validation Assay (FLuc Reporter) (AID 720573;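 further: 0% = DMSO and 100% = positive control compounds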). The method in brief:
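FLuc signal from Parkin-promoter coincidence reporter neuronal cells, normalized to DMSO and positive control (100%). Cells (1,500/well) pre-incubated 24 h, then exposed to LOPAC compounds in 7-point dose response for 24 h at 37 C, 5% CO2.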
In general terms: In qHTS, concentration-response curves come from the screen itself.

The target in assay [2] is T1, Hexokinase-4 (Homo sapiens) + Glucokinase regulatory protein (Homo sapiens) (UniProt P35557+Q14397). Kind of assay: qHTS assay for inhibitors of recombinant human GCK-GKRP interaction: Diaphorase-coupled assay (AID 743205). The method in brief: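 A kinetic fluorescence read (Ex 525/Em 590 nm, every minute for 30 minutes) tracked resorufin from a G6PDH-diaphorase coupled GCK reaction. It contained 10 nM GST-GCK, 10 nM FLAG-GKRP, 5 mM glucose, 0.4 mM ATP in Hepes pH 7.6. Normalized to with/without-enzyme DMSO controls.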
T1 sequence (P35557 whole entry, looked up): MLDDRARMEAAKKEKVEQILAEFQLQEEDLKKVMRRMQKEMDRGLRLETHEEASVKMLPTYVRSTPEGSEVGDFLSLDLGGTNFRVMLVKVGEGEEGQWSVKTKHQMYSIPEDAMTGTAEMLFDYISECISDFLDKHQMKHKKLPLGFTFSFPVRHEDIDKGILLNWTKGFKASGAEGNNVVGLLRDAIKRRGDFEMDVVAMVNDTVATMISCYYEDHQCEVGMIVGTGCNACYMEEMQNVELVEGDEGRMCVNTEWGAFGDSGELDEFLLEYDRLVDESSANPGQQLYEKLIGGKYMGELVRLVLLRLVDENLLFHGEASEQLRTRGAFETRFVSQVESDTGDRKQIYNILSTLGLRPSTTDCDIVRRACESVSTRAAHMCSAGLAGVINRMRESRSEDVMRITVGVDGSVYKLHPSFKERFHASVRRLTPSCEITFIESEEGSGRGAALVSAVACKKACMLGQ
T1 sequence (Q14397 whole entry, looked up): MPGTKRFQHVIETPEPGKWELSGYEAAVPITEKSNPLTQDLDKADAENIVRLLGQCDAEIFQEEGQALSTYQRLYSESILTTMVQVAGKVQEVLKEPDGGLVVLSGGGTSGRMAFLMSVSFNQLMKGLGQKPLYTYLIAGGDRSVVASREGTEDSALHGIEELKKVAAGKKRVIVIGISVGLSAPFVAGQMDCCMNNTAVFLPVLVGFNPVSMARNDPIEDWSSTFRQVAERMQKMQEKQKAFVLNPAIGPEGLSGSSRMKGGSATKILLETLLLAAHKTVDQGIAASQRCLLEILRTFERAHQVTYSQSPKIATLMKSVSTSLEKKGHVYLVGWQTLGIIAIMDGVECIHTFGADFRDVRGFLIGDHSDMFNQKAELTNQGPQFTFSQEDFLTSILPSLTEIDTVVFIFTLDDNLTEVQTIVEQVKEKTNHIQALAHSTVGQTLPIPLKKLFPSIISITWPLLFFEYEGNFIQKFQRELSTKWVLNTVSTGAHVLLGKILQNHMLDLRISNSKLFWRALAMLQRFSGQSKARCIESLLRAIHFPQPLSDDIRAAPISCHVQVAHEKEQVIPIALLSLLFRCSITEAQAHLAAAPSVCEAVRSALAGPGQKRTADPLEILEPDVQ

The target in assay [3] is T1, Hexokinase-4 (Homo sapiens) + Glucokinase regulatory protein (Homo sapiens). Kind of assay: qHTS assay for inhibitors of recombinant human GCK-GKRP interaction: ADP-Glo assay (AID 743206).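 Further: plate controls were DMSO plus enzyme for no effect and no enzyme for full effect.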 The essentials:
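GST-GCK and FLAG-GKRP (15 nM each in the dispensed mix, with 2 uM S6P) react with 0.4 mM ATP and 5 mM glucose (final) in Hepes pH 7.6 for 60 min at room temperature. ADP is measured by ADP-Glo luminescence.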

The target is the same in assay [4]. Kind of assay: qHTS assay for inhibitors of recombinant human GCK-GKRP interaction: HTRF assay (AID 743207).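 Further: 0% = DMSO with GCK present and -100% = DMSO wells lacking GCK.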 The essentials: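 After 60 min equilibration at room temperature with anti-FLAG XL665 and anti-GST antibodies, FRET ratio (665/615 nm, excitation 320 nm) was read. Proteins: GST-GCK and FLAG-GKRP, each 5 nM, plus 2 uM S6P, pH 7.1 buffer; GCK-free wells define minimum signal.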

A short description of assay [5]: qHTS Assay for Identifying Gametocytocidal Compounds (AID 743244). Further: potency means the concentration at half of the fitted maximal effect.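 On max response: on the % scale 0 is the no-effect control and ±100 the full control effect; actives lower the fluorescent signal which means gametocytes are killed.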 Particulars: P. falciparum 3D7 stage III-V gametocytes, alamarBlue, 72 h; max response: stronger effect = lower value. The essentials:
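P. falciparum 3D7 stage III–V gametocytes (20,000 cells/well) were exposed to compounds for 72 h at 37 °C, 5% CO2. AlamarBlue was then added for 24 h; decreased resorufin fluorescence (Ex 525/Em 598 nm) indicated loss of viability.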

Assay [6] is described as follows: qHTS assay for measurement of the activity of small molecule inhibitors on Zika virus induced Caspase-3 activity in human iPSC derived neural progenitor cells (hNPCs) (AID 1224857). Further: % of control where 0% means no effect; nearly all actives have a fitted effect of over 65% in size. The method in brief: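 hNPCs seeded 350 cells/well, cultured 16–20 h; compounds added 1 h before ZIKV (2 FFU/cell), 37 C 6 h. Caspase-Glo 3/7 luminescence after 30 min RT; % inhibition from induction scaled to uninfected (0%) and infected (100%) wells.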

A short description of assay [7]: qHTS assay for measurement of the activity of small molecule inhibitors on Zika virus induced Caspase-3 activity in human astrocytoma cells (AID 1224859).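 Further: plate controls were ZIKV-infected untreated cells for no effect and uninfected cells for full effect.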 The method in brief:
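Luminescence read-out (Caspase-Glo 3/7, 30 min RT) of caspase activity in SNB-19 cells infected 6 h with ZIKV, 2 FFU/cell, after 1 h compound pretreatment; % inhibition from induction normalised to uninfected (0%) and infected (100%) wells.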

The nature of assay [8]: qHTS profiling for inhibitors of Plasmodium falciparum (3D7) proliferation (AID 743322).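 Further: infected erythrocytes exposed to compound for 72 h before lysis; 100% = DMSO vehicle wells and 0% = 0.29 µM artemisinin.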 To be noted: P. falciparum 3D7 proliferation; at 28.7 µM (top of the series). The essentials:
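Erythrocytes infected with P. falciparum (0.3% parasitemia, 2.5% hematocrit) incubated with compounds 72 h at 37 C, 5% CO2. Lysis with saponin/Triton buffer containing SYBR Green I, overnight at room temperature in the dark; DNA fluorescence (485/535 nm) normalised to 0.29 uM artemisinin and DMSO.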

A short description of assay [9]: qHTS profiling for inhibitors of Plasmodium falciparum (DD2) proliferation (AID 743323; call rule not given here). To be noted: lower = more inhibition; at 28.7 µM (top of the series). The essentials:
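Parasite proliferation measured via DNA-dye fluorescence, as uninfected erythrocytes lack DNA. Cultures at 0.3% parasitemia and 2.5% hematocrit incubated 72 h with compound; signal scaled between vehicle and 0.29 uM artemisinin wells.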

Assay [10] in a line: qHTS profiling for inhibitors of Plasmodium falciparum (HB3) proliferation (AID 743324).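 Further: 100% = DMSO vehicle wells and 0% = artemisinin-treated control wells.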 To be noted: Plasmodium falciparum HB3 blood-stage proliferation; at 28.7 µM (top of the series). The method in brief: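 P. falciparum HB3 grown in erythrocytes (0.3% parasitemia, 2.5% hematocrit final) with compound for 72 h at 37 C, 5% CO2. Parasite DNA detected by SYBR Green after saponin/triton lysis overnight; normalized to 0.29 uM artemisinin and DMSO.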

Inconclusive results are not listed. Calls of active or inactive are those of the source. Unless noted, the call rests on the fitted dose curve; in most records, active means well fitted curve in the direction sought with a large enough effect; inconclusive means small, poorly fitted or top-dose-only effect, or another doubt; inactive means no such curve, though single readings can be large; an effect the other way counts as inactive or inconclusive.

As for `NCCc1ccc(S(=O)(=O)F)cc1`, the molecule was classed as inactive in [1], in assay [3], in assay [4] and in [7]. In addition, the Potency result in assay [2] and in assay [6] was “inactive” each time. For the same molecule, in assay [5], the max response was 22.8% (inactive).

Regarding `OC1CCCCC1N1CCC(c2ccccc2)CC1` (configuration not stated), the outcome in assay [1], in assay [3], in [4] and in assay [7] was inactive. Also, the Potency result in assay [2] and in assay [6] was “inactive” in each case. The max response in [5] was 6.56% (inactive).

Take `CCCCCCCCCCCCCC(=O)O[C@@H]1[C@@H](C)[C@@]2(O)[C@@H](C=C(CO)C[C@@]3(O)C(=O)C(C)=C[C@@H]23)C2C(C)(C)[C@@]21OC(C)=O` (some centres not stated): the outcome in assay [1], in assay [3], in assay [4] and in assay [7] was inactive. The Potency result in assay [2] and in [6] was “inactive” in each case. Besides, the max response in [5] was -2.77% (inactive).

`CCCN1CCc2cccc3c2[C@H]1Cc1ccc(O)c(O)c1-3`: the molecule was called inactive in assay [1], in assay [3], in [4] and in assay [7]. Also, the Potency entry in [2] and in [6] was “inactive” each time. Besides, the Potency in assay [5] was 2.82 µM (active).

Regarding `C[C@@H]1O[C@@H](O[C@H]2C[C@@H](O)[C@]3(CO)[C@@H]4C(CC[C@]3(O)C2)[C@@]2(O)CC[C@H]([C@@H]3COC(=O)C3)[C@@]2(C)C[C@H]4O)[C@H](O)[C@H](O)[C@H]1O` (some centres not stated), the molecule was classed as inactive in assay [1], in [3], in [4] and in [7]. The Potency result in assay [2] and in assay [6] was “inactive” in each case. The max response in assay [5] was 22.5% (inactive).

On to `NC(=O)c1ccc(OCC(O)CN2CC=C(c3ccc(F)cc3)CC2)cc1` (configuration not stated), for which the result in [1], in [3], in assay [4] and in assay [7] was inactive. Moreover, the Potency result in assay [2] and in assay [6] was “inactive” in each case. Besides, the max response in assay [5] was 10.4% (inactive).

Regarding `NC(=O)COc1c(F)cc(SCCNS(=O)(=O)c2ccccc2)cc1F`, the molecule was classed as inactive in assay [1], in assay [3], in assay [4] and in assay [7]. The Potency result in assay [2] and in assay [6] was “inactive” throughout. In addition, the max response in assay [5] was 9.54% (inactive).

Turning to `CC(C)NP(=O)(NC(C)C)OP(=O)(NC(C)C)NC(C)C`, the result in assay [1], in [3], in assay [4] and in [7] was inactive. Besides, the Potency result in assay [2] and in assay [6] was “inactive” each time. In addition, the max response in assay [5] is 7.64% (inactive).

`COC(=O)N1CCN(C(=O)Cc2ccc(Cl)c(Cl)c2)C(CN2CCCC2)C1` (configuration not stated): the molecule was called inactive in assay [1], in assay [3], in [4] and in assay [7]. Also, the Potency result in assay [2] and in [6] was “inactive” in each case. In addition, the max response in assay [5] is 14.6% (inactive).

In the case of `CCCN1CCc2cc(O)cc3c2[C@H]1Cc1ccc(O)c(O)c1-3`, the outcome in assay [1], in [3], in [4] and in assay [7] was inactive. Moreover, the Potency result in [2] and in [6] was “inactive” throughout. In addition, in assay [5], the Potency was 2.51 µM (active).

Turning to `CCCN(CCC)C1Cc2cc(OC)c(OC)cc2C1`, the outcome in [1], in assay [3], in [4] and in assay [7] was inactive. For the same molecule, the Potency result in [2] and in assay [6] was “inactive” in each case. In [5], the max response is 13.4% (inactive).

Take `CC(=O)c1c(O)c(C)c(O)c(Cc2c(O)c3c(c(C(=O)/C=C/c4ccccc4)c2O)OC(C)(C)C=C3)c1O`: the molecule was called inactive in assay [1], in assay [3], in [4] and in assay [7]. Moreover, the Potency result in assay [2] and in assay [6] was “inactive” in each case. Moreover, in [5], the max response was 17.7% (inactive). In [8], the remaining parasite growth % (stronger effect = lower value) is -0.946%. Besides, the activity, percent of control in assay [9] was -0.827%. Also, the remaining proliferation (% of control), lower = more inhibition in assay [10] was -2.57%.
